Measured values from PMC5540273 (PLoS ONE, 2017).

Columns and labels:
Settings in all cases: concentration: 1 μM, replicates: in singlicate; n = 1
[1] = test system: T1, ASK2
T1 construct: gene MAP3K6

[2] = test system: AURKA
[3] = test system: AURKB
[4] = test system: AURKC
[5] = test system: AXL
[6] = test system: T2, BIKE
T2 construct: gene BMP2K

[7] = test system: BLK
[8] = test system: BMPR1A
[9] = test system: BMPR1B
[10] = test system: BMPR2
[11] = test system: BMX
[12] = test system: BRAF
[13] = test system: T3, BRK
T3 construct: gene PTK6

[14] = test system: BRSK1
[15] = test system: BRSK2
[16] = test system: BTK
[17] = test system: BUB1
[18] = test system: CAMK1B
[19] = test system: CAMK1D
[20] = test system: CAMK1G
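Further: KINOMEscan kinase panel screen.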

SMILES	%Inh [1] [%]	%Inh [2] [%]	%Inh [3] [%]	%Inh [4] [%]	%Inh [5] [%]	%Inh [6] [%]	%Inh [7] [%]	%Inh [8] [%]	%Inh [9] [%]	%Inh [10] [%]	%Inh [11] [%]	%Inh [12] [%]	%Inh [13] [%]	%Inh [14] [%]	%Inh [15] [%]	%Inh [16] [%]	%Inh [17] [%]	%Inh [18] [%]	%Inh [19] [%]	%Inh [20] [%]
COC(=O)Nc1nc2ccc(Oc3ccc(NC(=O)Nc4cc(C(F)(F)F)ccc4F)cc3)cc2n1C.Cl [GW692089]	0	0	94.1	14	95	0	27	0	0	11	5	57	0	0	26	59	42	0	1	0
O=C(O)C(F)(F)F.O=C(O)C(F)(F)F.O=c1[nH]ccc2nc(N[C@@H]3CCCNC3)nc(Nc3ccc(S(=O)(=O)N4CCOCC4)cc3)c12 [GSK2177277]	19	96.8	97.6	100	99.9	100	95.6	0	90.8	98.6	58	0	9	69	69	90.7	90.5	100	99.1	74
O=C(Nc1ccccc1F)NC1CCN(c2ccnc(Nc3ccc(F)cc3)n2)CC1 [GSK1379800]	17	15	0	54	15	39	0	8	0	12	3	0	0	0	0	0	63	36	5	0
COc1ccc(CNC(=O)NC2CCN(c3ccnc(Nc4ccc(F)cc4)n3)CC2)cc1 [GSK1379788]	0	34	26	5	0	0	3	0	0	5	3	0	0	0	0	0	56	7	15	0
COc1cc(Nc2nccc(N3CCC(NC(=O)c4cc5ccccc5s4)C3)n2)cc(OC)c1OC (stereo not shown) [GSK1379760]	100	59	68	86	14	70	100	0	0	13	1	4	11	0	4	67	26	49	14	18
CNC(=O)c1ccccc1Nc1nc(Nc2ccc(N3CCOCC3)cc2)ncc1Cl.Cl [GSK1576028]	16	100	99.9	100	100	100	99.7	28	100	53	91.4	72	94.6	78	92.4	96.9	96.7	39	54	30
Nc1n[nH]c2cnc(-c3ccccc3)cc12 [SB-642124]	0	4	32	100	0	99.4	0	0	53	33	5	7	19	13	7	0	44	8	0	10
COc1cccc(C2=C(Nc3ccc(Cl)c(C(=O)O)c3)C(=O)NC2=O)c1 [SB-390769]	100	0	39	23	3	16	10	0	0	100	0	13	38	0	0	25	44	28	0	0
